# Source: PubChem BioAssay
# G9a inh: qHTS Assay for Inhibitors of Histone Lysine Methyltransferase G9a; Histone-lysine N-methyltransferase EHMT2 (Homo sapiens), Q96KQ7; G9a H3K9 monomethylation, AlphaScreen, 2 h; Potency, µM (top dose mostly 102 µM), inactives show at the highest dose activity, negative = inhibition, usual class: inhibitors; 350,000 tested, 8.8% active; further: potency means the concentration at half of the fitted maximal effect; on the % scale 0 is the no-effect control and ±100 the full control effect; nearly all actives have a fitted effect of over 75% in size
# Target sequence (Q96KQ7 913-1193 limits assumed): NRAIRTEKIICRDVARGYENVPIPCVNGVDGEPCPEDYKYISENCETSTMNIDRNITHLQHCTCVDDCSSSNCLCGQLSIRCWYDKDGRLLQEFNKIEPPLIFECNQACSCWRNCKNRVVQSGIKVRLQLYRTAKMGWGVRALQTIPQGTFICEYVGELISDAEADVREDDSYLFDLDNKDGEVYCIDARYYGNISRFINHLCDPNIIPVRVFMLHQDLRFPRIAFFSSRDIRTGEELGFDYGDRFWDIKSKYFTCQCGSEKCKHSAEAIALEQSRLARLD
#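 Methyltransferase reactions run at room temperature for 2 h (20 nM enzyme, 500 nM biotin-H3K9 peptide, 20 uM SAM) after a 15 min compound preincubation; product detected by AlphaScreen beads and anti-H3K9me1 antibody.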
# BAZ2B inh: qHTS Assay for Inhibitors of BAZ2B. Bromodomain adjacent to zinc finger domain protein 2B (Homo sapiens), Q9UIF8. AlphaScreen BAZ2B-H3K14Ac peptide displacement. Potency, µM (doses to about 114 µM), for inactives: at the highest dose activity change, negative = inhibition, actives largely listed as inhibitors. 360,000 tested, 4.4% active; further: potency means the concentration at half of the fitted maximal effect; on the % scale 0 is the no-effect control and ±100 the full control effect; nearly all actives have a fitted effect of over 60% in size
#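 BAZ2B (50 nM) with biotin-H3(5-23)K14Ac peptide (50 nM) in PBS pH 7.4, 0.01% Tween-20, preformed 30 min, then compound 30 min at room temperature; top concentration 110uM. AlphaScreen streptavidin donor/nickel chelate acceptor beads (10 ug/mL final), 20 min dark, signal read.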
# JMJD2A Tudor inh: qHTS Assay for Inhibitors of JMJD2A-Tudor Domain. Lysine-specific demethylase 4A (Homo sapiens), O75164. AlphaScreen JMJD2A-Tudor / H3K4me3 peptide binding. Potency, µM (doses to about 114 µM), for inactives: at the highest dose activity change, negative = inhibition, actives largely listed as inhibitors. 390,000 tested, 4.4% active. AID 504339, 2011; further: potency means the concentration at half of the fitted maximal effect; on the % scale 0 is the no-effect control and ±100 the full control effect; nearly all actives have a fitted effect of over 50% in size
# PI5P4Ka inh: qHTS for Inhibitors of phosphatidylinositol 5-phosphate 4-kinase (PI5P4K). max response, %. Phosphatidylinositol 5-phosphate 4-kinase type-2 alpha (Homo sapiens), P48426. AID 652105, 2013. 330,000 tested, 1.2% active. PI5P4Kalpha enzyme, ADP-Glo luminescence, 60 min; hits give low values; active means max response of -50% or lower; inconclusive means between -30% and -50%; inactive means -30% or higher; further: value at the top dose of about 77 µM; on the % scale 0 is the no-effect control and ±100 the full control effect
# Target sequence (P48426 whole entry, looked up): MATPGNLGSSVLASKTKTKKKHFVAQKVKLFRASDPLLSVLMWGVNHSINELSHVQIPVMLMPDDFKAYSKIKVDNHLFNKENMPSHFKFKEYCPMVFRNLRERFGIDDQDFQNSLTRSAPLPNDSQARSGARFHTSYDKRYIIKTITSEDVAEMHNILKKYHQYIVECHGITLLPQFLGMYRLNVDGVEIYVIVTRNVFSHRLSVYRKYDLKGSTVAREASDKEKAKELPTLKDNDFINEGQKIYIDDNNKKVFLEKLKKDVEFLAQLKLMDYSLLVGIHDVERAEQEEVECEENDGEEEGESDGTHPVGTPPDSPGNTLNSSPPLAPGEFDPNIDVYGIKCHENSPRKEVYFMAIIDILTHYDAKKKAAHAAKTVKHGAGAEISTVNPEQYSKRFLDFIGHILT
#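 ADP-Glo luminescence end-point read after a 60 min room-temperature kinase reaction of PI5P4Kalpha plus substrate, initiated with ATP at 5 microM final. Buffer: 0.038 M HEPES pH 7.4, EGTA, 0.1% CHAPS, 5% DMSO.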
# HP1b chromo inh: HTS for Inhibitors of HP1-beta Chromodomain Interactions with Methylated Histone Tails; Chromobox protein homolog 1 (Homo sapiens), P83916; 390,000 tested, 0.56% active; AlphaScreen HP1-beta / biotin-H3K9me3 peptide binding; Potency, µM (top dose mostly 114 µM), for the others: at the top dose activity change, negative = inhibition, hits mostly inhibitors; further: potency means the concentration at half of the fitted maximal effect; nearly all actives have a fitted effect of over 70% in size
#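 AlphaScreen: HP1-beta (50 nM) preformed 30 min with biotin-H3(1-18)K9me3 peptide (50 nM) in PBS pH 7.4, 0.01% Tween-20. Compound added for 30 min at RT, then streptavidin donor/nickel chelate acceptor beads (10 ug/mL) for 30 min.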
# PLK1 PBD inh: qHTS for Inhibitors of PLK1-PDB (polo-like kinase 1 - polo-box domain): Primary Screen | 360,000 tested, 2.8% active | AID 720504, 2013 | Serine/threonine-protein kinase PLK1 (Homo sapiens), P53350 | Potency, µM, for the others: max response, negative = inhibition, most hits filed as inhibitors | Plk1 PBD binding of FITC phosphopeptide, fluorescence polarization; further: potency means the concentration at half of the fitted maximal effect; series mostly up to about 57 µM; on the % scale 0 is the no-effect control and ±100 the full control effect; nearly all actives have a fitted effect of over 65% in size
# * = called active by the depositor; ? = inconclusive; . = no result shown; ! = not confirmed by another sample; [ ] = dose if it differs, or a comment. Sampled rows, rich in hits. Any-hit rate of the full collection: about 12%. Unless noted, the call rests on the fitted dose curve; in most records, active means well fitted curve in the direction sought with a large enough effect; inconclusive means small, poorly fitted or top-dose-only effect, or another doubt; inactive means no such curve, though single readings can be large; an effect the other way counts as inactive or inconclusive.
SMILES,G9a inh,BAZ2B inh,JMJD2A Tudor inh,PI5P4Ka inh,HP1b chromo inh,PLK1 PBD inh
Cc1cc(C)n2nc3nc(N4CCCCC4)nc(-c4ccco4)c3c2n1,4µM*,79µM*,?,-56*,-14%,?
Cc1ccc(S(=O)(=O)N/N=C\c2cccnc2)cc1,18%[0.501 µM],-22%[57.1 µM],-10%,.,22%,-11%
COc1ccc([C@H]2C[C@@H](n3cc(-c4ccc(F)cc4)nn3)[C@H](O)CN2CC2CCCCC2)cc1,.,.,.,-2,.,-5%
O=C(Nc1ccc(F)cc1)c1ccc(-n2cncn2)c([N+](=O)[O-])c1,?,-33%,-19%,4,18%,-2%
C#CCOCCOCCOCCNc1nc(N2CCN(C(=O)CCCCCCCCCCNC(=O)[C@H]([C@@H](C)CC)n3cc(CCCCCN)nn3)CC2)nc(N2CCN(C(=O)CCCCCCCCCCNC(=O)[C@@H]([C@H](C)CC)n3cc(CCCCCN)nn3)CC2)n1,-1%[2.33 µM],50µM*,.,.,.,.
C[C@H](CO)N1C[C@H](C)[C@@H](CN(C)C(=O)Nc2ccc(C(F)(F)F)cc2)Oc2ccc(NS(=O)(=O)c3cn(C)cn3)cc2C1=O,.,.,-15%,-7,35%,-20%
c1ccc(C2=NNC(=NCc3ccc4c(c3)OCO4)SC2)cc1,40µM*,-37%,-27%,-7,6%,?
COc1ccc(N2CCN(C(=O)CSc3nc(-c4ccc(C(C)C)cc4)no3)CC2)cc1,-9%[59 µM],-14%,-28%,.,-10%,.
CC(C)CN(CC(C)C)CC(O)Cn1cc(/C=C/C(=O)c2ccccc2)c2ccccc21 (stereo not drawn),-4%[59 µM],89µM*,-11%,.,43%,.
C[C@@H](NC(=O)[C@@H]1CCCN1C(=O)[C@@H]1CCCN1C(=O)c1cccc2ccccc12)c1ccccc1,.,.,.,0,.,3%
Cc1ccnc(N2CCN(c3cc(C)c(C#N)c4nc5ccccc5n34)CC2)c1,.,.,-5%,0,23%,-3%
N#C/C(=C(/O)CCl)c1nc(-c2ccccc2)cs1,.,?,-36%,-28,-7%,?
Cc1ccc(CNC(=O)c2ccc3c(=O)[nH]c4c(C(=O)NCC5CCCO5)sc(=S)n4c3c2)cc1 (stereo not drawn),?,35µM*,?,3,-38%,?
CCCCN1CCc2nc(N3CCN(c4ncccn4)CC3)ncc2C1,18µM*,56µM*,79µM*,.,20%,.
CC1CCCCN1C(=O)COC(=O)c1cccc(NS(=O)(=O)c2ccccc2)c1 (stereo not drawn),56µM*,-12%,-10%,2,16%,5%
Cc1onc(-c2ccc(Cl)cc2Cl)c1-c1csc(N/N=C/c2ccccc2Cl)n1,-32%,-18%,-32%,4,25%,-7%
CCOC(=O)[C@]12CCCC=C1N(Cc1ccccc1)C(=O)[C@H](CC(=O)NCCCCc1ccccc1)C2,.,.,.,6,.,-1%
O=C1N=c2ccccc2=C1c1sc(NS(=O)(=O)Cc2ccccc2)nc1O,-18%[59 µM],?,?,-54*,6%,?
CCC(C)N(C(=O)CSc1ccc(NC(C)=O)cc1)C1CCS(=O)(=O)C1 (stereo not drawn),?,6%,-12%,5,45%,30µM*
CCc1ccc(NC(=S)Nn2cnnc2)cc1,7.9µM*,-26%,79µM*,?,?,17µM*
CCOC(=O)c1ccc(NC(=O)c2ccc(C)c(S(=O)(=O)N3CCOCC3)c2)cc1,-1%,6%,1%[11.4 µM],-11,-18%,27µM*
Cn1ncc2c(N3CCN(c4ccc(F)cc4)CC3)ncnc21,4%[59 µM],79µM*,-26%,.,-6%,.
CCOCCn1c(SCc2ccc(F)cc2)nc2c1c(=O)[nH]c(=O)n2C,?,11%,-12%,-1,28%,-3%
Cn1c(=O)c(-c2ccc(Cl)cc2)nc2cnc(N3CCOCC3)nc21,7%[0.501 µM],.,.,.,.,.
COc1ccc(C)cc1NC(=O)CSc1nnc(-c2ccco2)n1Cc1ccco1,56µM*,-36%,?,-1,-19%,-12%
SMILES,G9a inh,BAZ2B inh,JMJD2A Tudor inh,PI5P4Ka inh,HP1b chromo inh,PLK1 PBD inh
O=C(CN1C(=O)C(=O)N(CCC2=CCCCC2)C1=O)c1c[nH]c2ccccc12,.,.,-27%,11,2%,-3%
COC(=O)c1cc(NCc2c(F)cccc2Cl)ccc1N1CCOCC1,-2%[2.33 µM],-34%,-22%,.,23%,-9%
COc1ccc(N2CCN(C(c3ccccc3)c3nnnn3Cc3ccc(F)cc3)CC2)cc1 (stereo not drawn),22µM*,-50%,?,11,-22%,-7%
COc1ccc(CCNC(=O)CCCn2c(=O)c3cccn3c3ccc(F)cc32)cc1OC,2%[59 µM],-37%,7%,.,39%,.
CN(C)c1ccc(C=c2c3ccccc3n3c2cc(-c2ccc(Cl)cc2)[n+]3C)cc1,.,.,45µM*,-57*,13µM*,30µM*
CCC(C)[C@H](NC(=O)N1CCn2c1nc1ccccc12)C(=O)NCc1ccccc1 (stereo partly drawn),11%,7%,-1%,5,53%,-1%
COc1ccc(C(C)(C)C)cc1NC(=O)CCCN1C(=O)CN(C)C1=O,-46%,13%,-1%,-2,26%,-3%
O=C(O)c1cc(-c2ccc(/C=N/N3C(=O)C4C5C=CC(C6CC56)C4C3=O)o2)ccc1Cl (stereo not drawn),45µM*,79µM*,-8%[11.4 µM],-16,25%,-18%
COc1cccc(C(=O)NCCS(=O)(=O)N2CCCC(C)C2)c1 (stereo not drawn),.,.,.,-11,.,-10%
N=C1/C(=C/c2ccc(OCc3ccccc3)cc2)C(=O)N=C2SC(CC(=O)N3CCOCC3)=NN12,?,?,?,?,1%,?
O=C(O)/C=C/c1cnc[nH]1,13µM*!,7%,-13%,-2,36%,-10%
COc1ccc(-c2cc3nc(CCl)[nH]c(=O)c3s2)cc1,50µM*,-38%,?,?,25%[57 µM],-9%
Cc1ccc(S(=O)(=O)Nc2cccc(C(=O)N3CCN(c4ccccc4O)CC3)c2)cc1F,50µM*,-12%,-29%,-13,-12%,-13%
COc1ccc(-n2c(O)c(/C=N/NS(=O)(=O)c3ccc(C)c([N+](=O)[O-])c3)c3ccccc3c2=O)cc1OC,1%[12.7 µM],50µM*,40µM*,-9,?,22%
C=C1c2cc(C)ccc2NC(=O)N1c1ccccc1,32µM*,0%,-8%,4,14%,-3%
CC(OC(=O)c1ccc([N+](=O)[O-])o1)C(=O)Nc1nc(-c2ccc(F)c(F)c2)cs1 (stereo not drawn),28µM*,?,?,-9,-19%,-14%
S=C(Nc1ccc2c(c1)OCO2)N1CCN(Cc2ccco2)CC1,0%,-17%,-15%,-10,26%,-23%
CN1CCc2c(c3ccccc3n2C)C1,-4%[12.7 µM],-26%,-21%,-1,20%,-6%
CCCC(=O)Nc1nc(C)c(-c2csc(Nc3ccccc3C)n2)s1,11µM*,?,?,-1,-3%,?
Cc1ccc(S(=O)(=O)Cn2nnnc2CN(Cc2ccco2)Cc2cccs2)cc1,20µM*,-1%,-7%,-4,15%,-7%
